Results filed as inconclusive are left out. Calls of active or inactive are those of the source. Rule for the calls, unless noted: active = hit-call score of the fitted dose curve at least 0.9, where 1 is the maximum; inactive = score below 0.9.
Columns and labels:
[1] = BSK_LPS_PGE2: BioMAP Diversity Plus: LPS Assay for Prostaglandin E2 (PGE2) Biomarker Activity (AID 2283082); details: primary human HUVEC with PBMC; actives raise or lower the signal;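 for AC50: secreted prostaglandin E2 measured by ELISA in LPS-stimulated co-culture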
Summary of the method: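 HUVEC plus human PBMC co-culture stimulated with LPS; secreted PGE2 quantified by ELISA 24 h after chemical dosing. Activity fitted bidirectionally against DMSO baseline; parallel SRB staining (0.1% SRB after 10% TCA fixation, 560 nm) flags overt cytotoxicity.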

[2] = read-out: Macrophage colony-stimulating factor (MCSF), CSF1 (gene 1435); assay: BSK_LPS_MCSF: BioMAP Diversity Plus: LPS Assay for Macrophage colony-stimulating factor (MCSF) Biomarker Activity (AID 2283083); details: primary human HUVEC with PBMC; actives raise or lower the signal
Summary of the method: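 Human umbilical vein endothelial cells co-cultured with peripheral blood mononuclear cells were exposed to compound for 24 h. M-CSF levels were measured by ELISA, and bidirectional curve fitting used DMSO as the negative control and baseline.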

[3] = read-out: Tissue Factor, F3 (gene 2152); assay: BSK_LPS_TissueFactor: BioMAP Diversity Plus: LPS Assay for Tissue Factor Biomarker Activity (AID 2283084); details: primary human HUVEC with PBMC; actives raise or lower the signal
Summary of the method: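 Human umbilical vein endothelial cells co-cultured with peripheral blood mononuclear cells were dosed and stimulated with LPS. Cell-surface CD142 was quantified by ELISA at 24 h. Activity was fitted bidirectionally against DMSO baseline.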

[4] = read-out: Tumor necrosis factor (Homo sapiens) (UniProt P01375); assay: BSK_LPS_TNFa: BioMAP Diversity Plus: LPS Assay for Tumour Necrosis Factor alpha (TNFa) Biomarker Activity (AID 2283085); details: primary human HUVEC with PBMC; actives raise or lower the signal
Summary of the method: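 Human umbilical vein endothelial cells co-cultured with PBMC and stimulated with LPS. TNFa was measured by ELISA 24 h after chemical dosing, fitted bidirectionally relative to DMSO.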

[5] = read-out: Vascular cell adhesion molecule 1 (VCAM1), VCAM1 (gene 7412); assay: BSK_LPS_VCAM1: BioMAP Diversity Plus: LPS Assay for Vascular cell adhesion molecule 1 (VCAM1) Biomarker Activity (AID 2283086); details: primary human HUVEC with PBMC; actives raise or lower the signal
Summary of the method: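 Human umbilical vein endothelial cells co-cultured with PBMC and stimulated with LPS; VCAM-1 measured by ELISA 24 h after dosing. Bidirectional curve fitting against DMSO baseline; cytotoxicity tracked in parallel by SRB total-protein staining.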

CD38, CD38 (gene 952) = assay: BSK_SAg_CD38: BioMAP Diversity Plus: SAg Assay for CD38 Biomarker Activity (AID 2283087); details: primary human HUVEC with PBMC; actives raise or lower the signal
Summary of the method: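 Human HUVEC plus PBMC co-culture stimulated with superantigen; CD38 measured by ELISA 24 h after chemical dosing. Fluorescence read-out, bidirectional fit against DMSO; cytotoxicity tracked in parallel by SRB and Alamar Blue.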

CD40, CD40 (gene 958) = assay: BSK_SAg_CD40: BioMAP Diversity Plus: SAg Assay for CD40 Biomarker Activity (AID 2283088); details: primary human HUVEC with PBMC; actives raise or lower the signal
Summary of the method: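 Human umbilical vein endothelial cells co-cultured with PBMC; CD40 levels measured by ELISA with fluorescence read-out 24 h after chemical dosing. Gain or loss of signal fitted bidirectionally against DMSO baseline.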

CD69, CD69 (gene 969) = assay: BSK_SAg_CD69: BioMAP Diversity Plus: SAg Assay for CD69 Biomarker Activity (AID 2283089); details: primary human HUVEC with PBMC; actives raise or lower the signal;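 for AC50: cell surface CD69 protein quantified by ELISA with fluorescence detection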
Summary of the method: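 Values derive from bidirectional fitting relative to DMSO vehicle. Cells: umbilical vein endothelium plus peripheral blood mononuclear cells, treated 24 h before fluorescent ELISA for CD69.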

[6] = read-out: Monocyte Chemoattractant Protein-1 (MCP1), CCL2 (gene 6347); assay: BSK_SAg_MCP1: BioMAP Diversity Plus: SAg Assay for Monocyte Chemoattractant Protein-1 (MCP1) Biomarker Activity (AID 2283090); details: primary human HUVEC with PBMC; actives raise or lower the signal
Summary of the method: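 MCP-1 levels in the endothelial–PBMC SAg co-culture were quantified by ELISA at 24 h post-dosing; both increases and decreases versus DMSO scored. Cytotoxicity monitored by SRB total protein in parallel cultures.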

[7] = read-out: E-selectin (Homo sapiens) (UniProt P16581); assay: BSK_SAg_Eselectin: BioMAP Diversity Plus: SAg Assay for Eselectin Biomarker Activity (AID 2283091); details: primary human HUVEC with PBMC; actives raise or lower the signal
Summary of the method: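 HUVEC co-cultured with PBMC, compound dosed then read at 24 h; E-selectin measured by ELISA. Activity fitted bidirectionally against DMSO as negative control and baseline.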

[8] = read-out: Monokine induced gamma interferon (MIG), CXCL9 (gene 4283); assay: BSK_SAg_MIG: BioMAP Diversity Plus: SAg Assay for Monokine induced gamma interferon (MIG) Biomarker Activity (AID 2283092); details: primary human HUVEC with PBMC; actives raise or lower the signal
Summary of the method: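 Values reflect bidirectional fitting of ELISA-measured MIG against DMSO vehicle, taken 24 h after dosing of a co-culture of human umbilical vein endothelial cells and peripheral blood mononuclear cells.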

[9] = BSK_SAg_PBMCCytotoxicity: PBMC Cytotoxicity Assessment in the BioMAP Diversity Plus: SAg Assay (AID 2283093); details: primary human HUVEC with PBMC;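 note: PBMC viability measured as Alamar Blue reduction fluorescence at 546/580 nm; fitted both ways against DMSO so a hit may be loss or gain of signal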;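 for AC50: PBMC superantigen activated with SEB plus TSST-1 one hour after compound addition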
Summary of the method: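 HUVEC/PBMC co-culture; PBMC exposed to chemical 1 h before SEB and TSST-1 activation (20 ng/mL each), incubated 90 h, then Alamar Blue 6 h, fluorescence 546/580 nm. Bidirectional fit versus DMSO baseline.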

[10] = read-out: Interleukin-8 (IL8), CXCL8 (gene 3576); assay: BSK_SAg_IL8: BioMAP Diversity Plus: SAg Assay for Interleukin-8 (IL8) Biomarker Activity (AID 2283094); details: primary human HUVEC with PBMC; actives raise or lower the signal
Summary of the method: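 Human umbilical vein endothelial cells co-cultured with PBMC, stimulated with superantigen; IL-8 measured by ELISA 24 h after chemical dosing. Bidirectional fitting versus DMSO; SRB staining in parallel cultures tracks cytotoxicity.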

[11] = BSK_SAg_SRB: Viability Assessment in the BioMAP Diversity Plus: SAg Assay (AID 2283096); details: primary human HUVEC with PBMC;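 note: cells read one day after compound addition; hits may be either gain or loss of signal compared with DMSO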
Summary of the method: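 Human umbilical vein endothelial cells co-cultured with PBMC, read 24 h after compound dosing. Total protein measured by sulforhodamine B staining (0.1% SRB after 10% TCA fixation, absorbance 560 nm); bidirectional fit versus DMSO baseline.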

[12] = target: human CYP2A6, CYP2A6 (gene 1548) (UniProt P11509); assay: NVS_ADME_hCYP2A6: NovaScreen (NVS) CYP450-related Enzyme Activity (ADME) Assay for human CYP2A6 (AID 2283099; active = hit-call score of the fitted dose curve at least 0.9, where 1 is the maximum)
Sequence of human CYP2A6, CYP2A6 (gene 1548) (P11509 whole entry, looked up): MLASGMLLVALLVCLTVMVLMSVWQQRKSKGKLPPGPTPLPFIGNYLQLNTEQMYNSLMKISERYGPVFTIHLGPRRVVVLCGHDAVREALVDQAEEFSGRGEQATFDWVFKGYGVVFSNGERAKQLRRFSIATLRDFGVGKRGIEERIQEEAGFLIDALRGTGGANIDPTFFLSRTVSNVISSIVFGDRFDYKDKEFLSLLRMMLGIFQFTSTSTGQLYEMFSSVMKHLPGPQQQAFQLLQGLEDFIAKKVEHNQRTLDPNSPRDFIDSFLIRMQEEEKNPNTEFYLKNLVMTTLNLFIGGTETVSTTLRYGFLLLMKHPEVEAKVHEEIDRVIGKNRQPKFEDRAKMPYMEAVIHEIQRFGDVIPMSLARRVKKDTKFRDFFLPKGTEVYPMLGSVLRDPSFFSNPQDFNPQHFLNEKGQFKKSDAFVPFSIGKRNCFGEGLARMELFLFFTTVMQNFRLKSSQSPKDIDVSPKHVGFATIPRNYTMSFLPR
Summary of the method: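 Cell-free fluorescence readout of recombinant human CYP2A6 expressed in insect cells, read 0.5 h after dosing; loss of signal versus acetonitrile negative control. Primary screen in duplicate at 10 uM; actives re-run in concentration-response up to 20 uM.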

[13] = target: human CYP1A2, CYP1A2 (gene 1544) (UniProt P05177); assay: NVS_ADME_hCYP1A2: NovaScreen (NVS) CYP450-related Enzyme Activity (ADME) Assay for human CYP1A2 (AID 2283102; active = hit-call score of the fitted dose curve at least 0.9, where 1 is the maximum;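 for AC50: potency for inhibition since loss of fluorescence marks reduced CYP1A2 activity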)
Sequence of human CYP1A2, CYP1A2 (gene 1544) (P05177 whole entry, looked up): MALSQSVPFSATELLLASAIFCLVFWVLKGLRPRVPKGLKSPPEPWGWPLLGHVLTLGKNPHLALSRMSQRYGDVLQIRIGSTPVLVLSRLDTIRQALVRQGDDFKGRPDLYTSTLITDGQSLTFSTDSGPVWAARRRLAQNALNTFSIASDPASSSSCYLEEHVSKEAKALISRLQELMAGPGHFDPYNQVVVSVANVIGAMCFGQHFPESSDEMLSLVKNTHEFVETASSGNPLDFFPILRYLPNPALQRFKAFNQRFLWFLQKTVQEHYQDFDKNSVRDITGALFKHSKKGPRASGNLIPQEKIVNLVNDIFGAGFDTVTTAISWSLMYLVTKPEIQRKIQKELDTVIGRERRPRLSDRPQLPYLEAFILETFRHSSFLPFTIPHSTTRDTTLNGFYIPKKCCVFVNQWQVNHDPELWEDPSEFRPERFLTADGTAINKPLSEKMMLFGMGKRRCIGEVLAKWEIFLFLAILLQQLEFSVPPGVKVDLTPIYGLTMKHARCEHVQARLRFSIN
Summary of the method: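 Cell-free recombinant human CYP1A2 expressed in insect cells, with fluorogenic substrate; fluorescence intensity read 0.5 h after dosing. Loss of signal relative to acetonitrile baseline scored. Primary screen in duplicate at 10 uM; actives retested in concentration series.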

[14] = target: human CYP2D6, CYP2D6 (gene 1565) (UniProt P10635); assay: NVS_ADME_hCYP2D6: NovaScreen (NVS) CYP450-related Enzyme Activity (ADME) Assay for human CYP2D6 (AID 2283107; active = hit-call score of the fitted dose curve at least 0.9, where 1 is the maximum)
Sequence of human CYP2D6, CYP2D6 (gene 1565) (P10635 whole entry, looked up): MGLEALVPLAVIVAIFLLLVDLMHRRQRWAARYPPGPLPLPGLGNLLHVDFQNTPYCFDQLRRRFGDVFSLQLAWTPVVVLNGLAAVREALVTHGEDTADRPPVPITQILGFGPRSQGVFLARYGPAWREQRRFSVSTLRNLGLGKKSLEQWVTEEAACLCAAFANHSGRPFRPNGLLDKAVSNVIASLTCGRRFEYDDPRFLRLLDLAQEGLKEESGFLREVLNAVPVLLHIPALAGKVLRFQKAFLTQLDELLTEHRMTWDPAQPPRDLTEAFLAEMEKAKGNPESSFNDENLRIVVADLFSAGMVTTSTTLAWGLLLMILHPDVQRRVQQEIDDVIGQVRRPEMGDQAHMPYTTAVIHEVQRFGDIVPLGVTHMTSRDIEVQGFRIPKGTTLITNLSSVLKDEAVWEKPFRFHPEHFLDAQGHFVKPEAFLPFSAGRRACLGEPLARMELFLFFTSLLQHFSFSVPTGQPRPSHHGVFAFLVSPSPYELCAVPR
Summary of the method: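 Cell-free assay using recombinant enzyme expressed in insect cells, with fluorescence-intensity readout of enzyme activity 1 hour after chemical dosing. Loss of signal versus acetonitrile negative control indicates inhibition. Primary screen ran in duplicate at 10 uM; actives were retested in concentration series.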

[15] = target: human CYP19A1, CYP19A1 (gene 1588) (UniProt P11511); assay: NVS_ADME_hCYP19A1: NovaScreen (NVS) CYP450-related Enzyme Activity (ADME) Assay for human CYP19A1 (AID 2283098; active = hit-call score of the fitted dose curve at least 0.9, where 1 is the maximum)
Sequence of human CYP19A1, CYP19A1 (gene 1588) (P11511 whole entry, looked up): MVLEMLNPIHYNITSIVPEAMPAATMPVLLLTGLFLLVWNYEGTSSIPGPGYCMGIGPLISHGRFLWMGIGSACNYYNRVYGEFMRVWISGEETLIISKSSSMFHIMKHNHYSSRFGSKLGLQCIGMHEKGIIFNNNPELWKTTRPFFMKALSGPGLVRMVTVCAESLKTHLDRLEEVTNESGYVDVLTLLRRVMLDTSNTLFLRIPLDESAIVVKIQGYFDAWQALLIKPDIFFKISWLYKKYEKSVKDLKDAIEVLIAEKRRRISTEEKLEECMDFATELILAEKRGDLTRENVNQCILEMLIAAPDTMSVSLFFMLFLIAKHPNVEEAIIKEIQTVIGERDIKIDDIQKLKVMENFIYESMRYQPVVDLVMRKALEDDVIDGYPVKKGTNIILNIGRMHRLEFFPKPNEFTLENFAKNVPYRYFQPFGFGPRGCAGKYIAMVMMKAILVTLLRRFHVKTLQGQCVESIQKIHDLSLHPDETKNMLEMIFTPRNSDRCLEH
Summary of the method: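 Recombinant enzyme in a cell-free format, read 0.5 h after dosing by fluorescence from a fluorogenic substrate. Loss of signal was fitted against acetonitrile as baseline. Primary screen in duplicate at 10 uM, actives then tested in concentration series.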

Measured: AC50

Sequence of E-selectin (Homo sapiens) (P16581 whole entry, looked up): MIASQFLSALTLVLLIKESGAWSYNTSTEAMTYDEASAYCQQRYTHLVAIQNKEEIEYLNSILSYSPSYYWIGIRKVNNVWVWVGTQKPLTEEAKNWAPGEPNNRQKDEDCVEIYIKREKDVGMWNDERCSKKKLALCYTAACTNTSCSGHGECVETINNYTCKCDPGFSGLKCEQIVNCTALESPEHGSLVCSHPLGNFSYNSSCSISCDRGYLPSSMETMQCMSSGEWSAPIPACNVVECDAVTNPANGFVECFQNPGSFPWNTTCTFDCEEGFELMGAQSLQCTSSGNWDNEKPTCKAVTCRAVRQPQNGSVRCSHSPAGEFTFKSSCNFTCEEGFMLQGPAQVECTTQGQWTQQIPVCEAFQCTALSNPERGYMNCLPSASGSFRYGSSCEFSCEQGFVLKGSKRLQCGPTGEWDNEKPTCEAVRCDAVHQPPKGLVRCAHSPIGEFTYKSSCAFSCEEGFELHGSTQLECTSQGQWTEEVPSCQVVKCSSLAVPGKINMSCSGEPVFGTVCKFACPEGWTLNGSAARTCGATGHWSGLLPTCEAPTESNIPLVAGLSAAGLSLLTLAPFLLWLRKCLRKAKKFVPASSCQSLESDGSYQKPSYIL
Sequence of Tumor necrosis factor (Homo sapiens) (P01375 whole entry, looked up): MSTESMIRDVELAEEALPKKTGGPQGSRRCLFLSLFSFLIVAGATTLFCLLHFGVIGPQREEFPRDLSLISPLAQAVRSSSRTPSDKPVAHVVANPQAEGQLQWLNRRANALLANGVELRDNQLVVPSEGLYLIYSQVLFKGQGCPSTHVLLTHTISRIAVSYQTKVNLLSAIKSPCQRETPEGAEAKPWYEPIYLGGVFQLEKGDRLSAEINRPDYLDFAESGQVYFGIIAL

CSC(=O)c1cccc2nnsc12
active: [4] 4.96 µM | [12] 1.22 µM | [13] 0.653 µM | [14] 3.55 µM
not listed: [15]
inactive: all other assays above

CCOC(=O)C(C)Oc1ccc(Oc2nc3ccc(Cl)cc3o2)cc1 (stereo not given)
active: [1] 24.3 µM | CD38, CD38 (gene 952) 23.6 µM | CD40, CD40 (gene 958) 12 µM | [6] 20 µM | [7] 20 µM
not listed: [12] | [14] | [15]
inactive: all other assays above

Oc1ccc(C(c2ccc(O)cc2)C(Cl)(Cl)Cl)cc1
active: [1] 29.3 µM | [2] 20 µM | [3] 37 µM | [4] 4.66 µM | [5] 17.9 µM | CD38, CD38 (gene 952) 27.4 µM | CD40, CD40 (gene 958) 24.4 µM | CD69, CD69 (gene 969) 20 µM | [7] 10.6 µM | [8] 38.9 µM | [9] 20 µM | [10] 14.2 µM | [11] 32.3 µM
inactive: [15]

CCN(CC)C(=O)c1cccc(C)c1
active: [11] 13.9 µM
not listed: [12] | [13] | [14] | [15]
inactive: all other assays above
